Records with an inconclusive call do not appear. Activity calls are given as the source filed them. Rule for the calls: active = hit-call score of the fitted dose curve at least 0.9, where 1 is the maximum; inconclusive = response in the unintended direction; inactive = score below 0.9.
System: rainbow trout Peroxisome Proliferator-activated Receptor gamma (PPARg), gene 110528708
Test: ATG_rtPPARg_EcoTox2: Attagene TRANS-FACTORIAL EcoTox-2 HepG2 Assay for rainbow trout Peroxisome Proliferator-activated Receptor gamma (PPARg)
Method: ATG_EcoTox2 is a cell-based, multiplexed assay created by modifying the existing Attagene TRANS-FACTORIAL system to include a panel of nuclear receptors from some or all the following species: human (Homo sapiens), african clawed frog (Xenopus laevis), rainbow trout (Oncorhynchus mykiss), japanese medaka (Oryzias latipes), and zebrafish (Danio rerio). The ECOTOX2-FACTORIAL format uses HepG2, a human liver cell line, with measurements taken at 24 hours after chemical dosing in a 24-well plate. ATG_rtPPARg_EcoTox2 is one of 29 assay components calculated in the ATG_EcoTox2 assay. It is designed to make measurements of mRNA induction, a form of inducible reporter, as detected with fluorescence intensity signals by Reverse transcription polymerase chain reaction (RT-PCR) and Capillary electrophoresis technology.The assay endpoint ATG_rtPPARg_EcoTox2 was analyzed in the positive analysis fitting direction relative to DMSO as the negative control and baseline of activity. Using a type of inducible reporter, measures of mRNA for gain-of-signal activity can be used to understand the reporter gene at the transcription factor-level as they relate to the gene PPARg. Furthermore, this assay endpoint can be referred to as a primary readout, because this assay has produced multiple assay endpoints where this one serves a reporter gene function. To generalize the intended target to other relatable targets, this assay endpoint is annotated to the nuclear receptor intended target family, where the subfamily is non-steroidal.
Human liver HepG2 cells are transiently transfected with multiple reporter transcription units (MRTUs) in 6-well plates using FuGene 6 reagent (Roche; 3 ml FuGene/1 mg DNA). The MRTU constructs are regulated by a cis-regulating element (promoter). Each RTU expresses a GAL4-UAS that regulates the transcription of a nearby target reporter gene sequence. A major difference between the CIS and TRANS system is that in CIS activities of endogenous TFs are measured, whereas the TRANS assay evaluates changes in activities of exogenous, chimeric NR-Gal4 proteins. […] At the end of 24 hour incubation, total RNA was isolated using TriZol reagent (Invitrogen). The isolated RNA is then reverse-transcribed using oligo(dT) primer and Mo-MLV reverse transcriptase (Invitrogen) with DNAse I (Ambion) treatment for 30 min. The one-tenth of the produced cDNA was amplified by PCR using Taq DNA polymerase (Invitrogen) and two reporter sequence-specific primers. […] The fragments were purified using Qiaquick PCR columns (Qiagen), analyzed on an ABI 3130xL genetic analyzer (Applied Biosystems) with peak positions identified by using a set of X-rhodamine (ROX)-labeled MapMarker1000 molecular weight standards (BioVentures). […]

SMILES | outcome
CC(C)OC(=O)C(C)(C)Oc1ccc(C(=O)c2ccc(Cl)cc2)cc1 | inactive
C[C@]12C=CC(=O)C=C1CC[C@@H]1[C@@H]2C(=O)C[C@@]2(C)[C@H]1CC[C@]2(O)C(=O)CO | inactive
Cc1ccc(C)c(OCCCC(C)(C)C(=O)O)c1 | inactive
CC(C)(Oc1ccc(Cl)cc1)C(=O)O | inactive
